Results published in PubChem BioAssay AID602410 (Johns Hopkins Ion Channel Center, 2012).
The campaign covered roughly 340,000 compounds. About 2,800 (0.82%) were called active.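 The calls were made as follows: active = B-score under library mean minus 4 SD, starting fluorescence ratio at most library mean plus 5 SD; inactive = the rest.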 The sample as a whole holds a higher share of actives than the screen did.

Biological target: Potassium channel subfamily K member 3 (Homo sapiens) (UniProt O14649)
Experiment: human KCNK3 channel inhibitors, primary screen, CHO cells, FluxOR thallium flux, B-score (AID 602410);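 as to B-score: more negative B-score means stronger inhibition of thallium flux through KCNK3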
Settings: FluxOR fluorescence, at 10 µM; stronger effect = lower value

Chain of Potassium channel subfamily K member 3 (Homo sapiens) (O14649 whole entry, looked up): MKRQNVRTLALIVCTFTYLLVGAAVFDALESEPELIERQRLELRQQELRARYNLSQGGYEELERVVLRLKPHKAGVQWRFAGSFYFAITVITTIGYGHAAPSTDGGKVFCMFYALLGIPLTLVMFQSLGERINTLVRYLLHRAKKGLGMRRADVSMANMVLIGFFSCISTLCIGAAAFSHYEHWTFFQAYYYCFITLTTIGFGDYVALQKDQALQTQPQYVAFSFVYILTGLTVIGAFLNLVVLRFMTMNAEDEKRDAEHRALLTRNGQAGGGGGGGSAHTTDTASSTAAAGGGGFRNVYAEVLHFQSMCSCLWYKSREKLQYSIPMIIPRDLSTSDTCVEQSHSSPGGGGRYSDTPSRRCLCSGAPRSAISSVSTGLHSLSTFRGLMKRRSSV

| SMILES | B-score |
| --- | --- |
| CCC(C)C(=O)Nc1ccccc1N1CCN(c2ccc(F)cc2)CC1 (configuration not stated) | inactive |
| CNc1ccc([N+](=O)[O-])cc1C(=O)O | inactive |
| O=C(Nc1ccccc1N1CCCC1)c1ccc(F)c(S(=O)(=O)N2CCOCC2)c1 | inactive |
| CCn1cc(C(=O)NCCCN2CCCCCC2)c(=O)c2cc(S(=O)(=O)N3CCc4ccccc4C3)ccc21 | inactive |
| CCSc1nsc(NC(=O)Nc2cccc(C(C)=O)c2)n1 | inactive |
| CCCCC(NC(=O)c1cccc(Br)c1)C(=O)O (configuration not stated) | inactive |
| Cc1cccc(NC(=O)CN2CCCN(S(=O)(=O)c3ccc(Br)s3)CC2)c1 | -11.4 (active) |
| Cc1cc(C(=O)NCCc2ccc(Cl)cc2)n(-c2ccccc2)n1 | inactive |
| Cc1ccc(C(=O)N/C(=C\c2cn(S(=O)(=O)N(C)C)c3ccccc23)C(=O)N2CCCC2)cc1 | inactive |
| CCC(=O)c1ccc(OC(=O)/C=C/c2cc(OC)c(OC)c(OC)c2)cc1 | inactive |
| COc1ccc(CN2CCN(C(=O)c3cc(C4CC4)nn3-c3ccccc3)CC2)cc1F | inactive |
| CC1(C)CC(=O)C/C(=N\NC(=O)c2cccs2)C1 | inactive |
| COc1cccc(/C=N/Nc2ccc(S(=O)(=O)Nc3ccccc3C(=O)O)cc2[N+](=O)[O-])c1O | inactive |
| CCNC(=O)CC1C(=O)N(c2ccc(OC)cc2)C(=O)N1CCOC (configuration not stated) | inactive |
| C/C(=N\Nc1ccc([N+](=O)[O-])cc1)c1ccc(-n2nncc2C(C)(C)C)cc1 | inactive |
| Cc1cc([N+](=O)[O-])ccc1NC1CCCC1 | inactive |
| CCc1ccc2nc3sc(C(=O)Nc4nnc(CC)s4)c(N)c3cc2c1 | -9.98 (active) |
| CC(CC(=O)O)CC(=O)NNC(=O)c1cccc(Br)c1 (configuration not stated) | inactive |
| O=C(NC1CCC(O)CC1)c1ccccc1OCc1ccc(F)cc1 (configuration not stated) | inactive |
| CN(CC(=O)NCCc1ccc(S(N)(=O)=O)cc1)CC(=O)Nc1ccc(F)c(F)c1F | inactive |
| O=C(Nc1ccccc1N1CCCC1)c1ccc2ccccc2c1 | -8.97 (active) |
| O=C(c1cc(-c2ccc(O)cc2)on1)N1CCCc2ccccc21 | -9.08 (active) |

| SMILES | B-score |
| --- | --- |
| N#Cc1c(NC(=O)CSc2nc3ccccc3c(=O)n2Cc2ccco2)sc2c1CCCC2 | inactive |
| O=C(COC(=O)CNS(=O)(=O)c1ccccc1)NC12CC3CC(CC(C3)C1)C2 | inactive |
| COc1ccc(CC(=O)Nc2nc(-c3ccc(F)c(F)c3)cs2)cc1OC | -12.4 (active) |
| CC(C)(C)c1nnc(N/N=C/c2ccc(O)cc2)n(N)c1=O | inactive |
| C=CCn1c(SCc2cc(C(=O)OC)c(C)o2)nnc1-c1ccncc1 | inactive |
| CCCOc1ccc2c3c(c(=O)oc2c1OCCC)CCC3 | -11.4 (active) |
| COc1ccc(C(C)=O)cc1COc1ccc(Cl)c(C)c1 | -10.4 (active) |
| CCCCCCCCn1c2c(c(=N)c3c1CCC3)CCCC2 | -9.82 (active) |
| CC12CN3CC(C)(CN(C1)C3c1ccc(Cl)cc1Cl)C2=O (configuration not stated) | inactive |
| Cc1cc(OCC(=O)Nc2c(C)n(C)n(-c3ccccc3)c2=O)ccc1[N+](=O)[O-] | inactive |
| CN(C)S(=O)(=O)c1cccc(NC(=O)Cc2ccsc2)c1 | inactive |
| CC(C)(C)C(=O)Nc1c(Br)c(C2CC2)nn1-c1ccccc1 | inactive |
| c1ccc(-c2cc(N3CCCCC3)c3ccccc3n2)cc1 | inactive |
| COC(=O)c1ccc2c(=O)n(CCN3CCOCC3)c(SCC(=O)Nc3cccc(OC)c3)nc2c1 | inactive |
| Cc1nn(C)c(Oc2ccc(Cl)cc2)c1C=O | inactive |
| COc1cccc(CNc2nc(C(F)(F)F)nc3ccccc23)c1 | -9.39 (active) |
| CC(C)n1c(O)c(N=Nc2ccccn2)c2ccccc21 | inactive |
| COC(=O)c1ccccc1Sc1c(/C=N/OCc2ccc(Cl)cc2)c(C(F)(F)F)nn1C | inactive |
| COc1cc(NC(=O)COC(=O)c2cnc(C)cn2)c(C)cc1[N+](=O)[O-] | inactive |
| Cc1cccc(C)c1N1CCN(S(=O)(=O)N2CCCCC2)CC1 | -11.9 (active) |
| COc1cccc(NC(=O)C(Sc2nc3ccccc3c(=O)n2CC(C)C)c2ccccc2)c1 (configuration not stated) | inactive |
| COc1cc(/C=N/N2CCN(c3ccccc3)CC2)ccc1OC(C)=O | inactive |

| SMILES | B-score |
| --- | --- |
| CCC(C)(C)n1nnnc1C(c1ccc(OC)c(OC)c1)N1CCN(C(=O)c2ccco2)CC1 (configuration not stated) | inactive |
| C=CCNC(=O)c1ccccc1NC(=O)c1ccc(Cl)c(S(=O)(=O)Nc2cccc(C)c2C)c1 | inactive |
| Cc1cccc(N(Cc2ccccc2)C(=O)c2cc(S(=O)(=O)N3CCOCC3)ccc2F)c1 | inactive |
| C=CCSc1nsc(NC(=O)Nc2cccc(C(C)=O)c2)n1 | -9.78 (active) |
| CC(NC(=O)Cn1cc(C(F)(F)F)cc(Cl)c1=O)c1ccccc1 (configuration not stated) | inactive |
| COc1ccc(N(Cc2ccccc2)S(=O)(=O)c2cccc(C(=O)O)c2)cc1 | inactive |
| COc1ccc(-c2c(NC(=O)c3ccco3)oc3ccc(Cl)cc3c2=O)cc1 | inactive |
| O=c1c(-c2ccc3c(c2)OCCO3)c(C(F)(F)F)oc2cc(O)cc(O)c12 | inactive |
| Fc1cccc2ncnc(OCc3ccccc3)c12 | inactive |
| CC(=O)N1CCCc2cc(S(=O)(=O)N3CCCC(C(=O)N4CCN(c5cccc(Cl)c5)CC4)C3)ccc21 (configuration not stated) | -9.62 (active) |
| CN(c1ccccc1)S(=O)(=O)c1cccc(NC(=O)Cc2c(F)cccc2Cl)c1 | inactive |
| Cc1ccc(NC(=O)c2sc3nc(N)c(C#N)cc3c2N)cc1 | inactive |
| COc1ccc(-c2cc(C(=O)N(C)CC(=O)Nc3ccccc3Cl)c3ccccc3n2)cc1OC | inactive |
| C#CCOCCOCCOCCNc1nc(N2CCN(C(=O)C(Cc3ccc(O)cc3)n3cc(C(N)CC(C)C)nn3)CC2)nc(N2CCN(C(=O)C(Cc3ccc(O)cc3)n3cc(C(N)C(C)CC)nn3)CC2)n1 (configuration not stated) | inactive |
| COC(=O)c1c(NC(=O)c2ccccc2F)sc2c1C(C(=O)OC)CC2 (configuration not stated) | inactive |
| CN(C)CCN(C(=O)C1=COCCO1)c1nc2ccc(Cl)cc2s1 | inactive |
| Cc1cc(C)cc(C(=O)NCCN2CCOCC2)c1 | inactive |
| Cc1ccc(C(=O)N/N=C\c2cc(Br)c(Br)o2)cn1 | inactive |
| c1ccc(CCn2nnnc2CN2CCN(C3CCCC3)CC2)cc1 | inactive |
| CCOc1ccccc1Oc1cn[nH]c1-c1ccc(OC)cc1O | -8.87 (active) |
| O=C(/C=C/NNC(=O)c1cccc(Br)c1)c1ccccc1 | -9.94 (active) |
| C=CCN(C(=O)c1cc(C)cc(C)c1)C1(C(=O)Nc2ccccc2)CCN(C(C)C)CC1 | -9.18 (active) |

| SMILES | B-score |
| --- | --- |
| COc1ccc(-c2cc(C(=O)N(C)Cc3ccc(OC)c(OC)c3OC)c3ccccc3n2)cc1OC | inactive |
| COc1cccc(CN(C)CC(O)COC(c2ccccc2)c2ccccc2C)c1 (configuration not stated) | -12.7 (active) |
| O=C(Nc1ccc(Cl)cn1)c1ccc2c(c1)OCCO2 | inactive |
| COc1ccccc1Oc1ccc(N2CC(C(=O)OCC(=O)c3ccc(F)cc3)CC2=O)cc1 (configuration not stated) | inactive |
| C/C(CC(C)C)=N\Oc1nc(C)cc(C)n1 | inactive |
| COc1cc(C(=O)NCC(=O)NCCSc2ccc(Br)cc2)cc(OC)c1OC | inactive |
| O=C(NC(=S)Nc1ccccc1N1CCCCC1)c1ccc(F)cc1 | inactive |
| O=C(CSc1nnc2n1CCCN2)c1ccccc1 | inactive |
| CCCNC(=O)CSc1nc(Cc2ccccc2)nc2ccccc12 | inactive |
| Cc1cc(Br)ccc1NC(=O)c1sc2ncn(CC(=O)N3CCN(c4ccccn4)CC3)c(=O)c2c1C | inactive |
| COC(=O)[C@@H]1CC(O)CN1C(=O)C12CC3CC(CC(C3)C1)C2 (some centres not stated) | inactive |
| Cc1nn(CC(=O)Nc2ccc(N(C)C)cc2)c(C)c1[N+](=O)[O-] | inactive |
| Cc1ccc(OCCC(=O)Nc2ccc(S(=O)(=O)Nc3nccs3)cc2)cc1 | inactive |
| O=S(=O)(c1cccc(-c2cn3ccccc3n2)c1)N1CCCC1 | inactive |
| S=C(Nc1cccc(Br)c1)N1CCn2cccc2C1c1cccnc1 (configuration not stated) | -9.52 (active) |
| COc1ccc(-c2nc(CN3CCN(c4ncccn4)CC3)c(C)o2)cc1C | inactive |
| Cc1ccc(CSc2nsc(C)c2C#N)cc1 | inactive |
| CCCc1cc(=O)[nH]c(SCC(=O)N2CCN(S(=O)(=O)c3ccc(C)cc3C)CC2)n1 | inactive |
| Cc1c(S(=O)(=O)NC(C)c2ccccc2)c(=O)n(C)c(=O)n1C (configuration not stated) | inactive |
| CCCC(=O)Nc1ccc(Cl)c(NC(=O)c2ccc(Br)o2)c1 | -9.33 (active) |
| COc1ccc2c(c1)c(=Cc1ccc(N(C)C)cc1)c1cc(-c3ccccc3)[n+](C)n12 | -15.6 (active) |
| Cc1ccc(S(=O)(=O)N(CC(O)CN2C(=O)NC(C)(C)C2=O)c2cccc([N+](=O)[O-])c2)cc1 (configuration not stated) | inactive |

| SMILES | B-score |
| --- | --- |
| COCC(=O)Nc1cc(C(=O)OC)cc(C(=O)OC)c1 | inactive |
| O=C(CN(CC1CCCO1)C(=O)CNS(=O)(=O)c1ccc(Cl)cc1)NCc1ccccc1 (configuration not stated) | inactive |
| COc1cccc(CN(C)CC(=O)Nc2ccccc2C(=O)Nc2ccccc2)c1 | inactive |
| CCOc1ccc(S(=O)(=O)N2CCC(C(=O)OCc3ccc(OC)cc3)CC2)cc1 | inactive |
| COC(=O)c1ccc(C)c(NC(=O)C2CC(=O)N(C3CCCC(C)C3C)C2)c1 (configuration not stated) | inactive |
| C=C(C)c1cccc(C(C)(C)NC(=O)N2CCN(c3ncccn3)CC2)c1 | inactive |
| Cc1nn(CC(=O)Nc2nc3ccccc3s2)c(C)c1[N+](=O)[O-] | -10.5 (active) |
| NNC(=O)c1cccc(COCC(F)(F)C(F)F)c1 | inactive |
| COc1ccc(CN(C)C(C)C(=O)NC2CCCc3ccccc32)cc1 (configuration not stated) | inactive |
| N#Cc1ccc(S(=O)(=O)NCC(=O)OCC(=O)NCCc2ccccc2)cc1 | -11.3 (active) |
| CC(=O)Nc1ccc(NC(=O)COC(=O)c2ccccc2C(=O)c2ccccc2)cc1 | inactive |
| O=Cc1c(Cl)cccc1Cl | inactive |
| CC(NC(=S)Nc1ccccc1)C(c1cccs1)N1CCOCC1 (configuration not stated) | inactive |
| CCCCn1c(N)c(N(CCOC)C(=O)c2cccc(S(=O)(=O)N(C)c3ccccc3)c2)c(=O)[nH]c1=O | inactive |
| Cc1cc(OCC(=O)NC2CCN(C)CC2)ccc1[N+](=O)[O-] | inactive |
| O=C(COc1ccccc1F)Nc1nc(-c2ccccn2)cs1 | inactive |
| Cc1ccc2nc(COc3ccc(N(C)S(=O)(=O)c4ccccc4)cc3)cc(=O)n2c1 | inactive |
| Cc1ccc(NC(=O)COc2ccc(/C=N\NC(=O)c3cccnc3)cc2)cc1C | inactive |
| COC(=O)CCC(=O)N1CCCC(CO)(Cc2ccccc2)C1 (configuration not stated) | inactive |
